Assay results published in the supplement of paper PMC6555819.

Tests used:
Experiment in all cases: PBM binding z-score (relative to random genomic background probes); higher = stronger binding; sequences stand for … in GC…GCGATTGACAGCGTAGAATGAAGG
[1] = tested on: RARb homodimer (NR concentration 270 nM)
Summary of the method: (§1)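 Binding buffer was PBS pH 7.4 with 2% milk, 0.02% Triton X-100, 1 mM DTT, 0.2 mg/mL BSA and 0.4 mg/ml salmon testes DNA. In it, ligand-free nuclear receptor dimers were incubated 1 h on custom Agilent 4×180K protein-binding microarrays carrying double-stranded probes. Antibodies against each partner (one per run) detected binding, and z-scores were calculated against random background probes after regression normalization of scanned fluorescence.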

[2] = tested on: RARg:RXRa (NR concentration 270 nM, RXRa partner concentration 90 nM)
Summary of the method: as §1

[3] = tested on: RARg homodimer (NR concentration 270 nM)
Summary of the method: as §1

[4] = tested on: RXRa DBDmut IVT, anti-RXR (DBD mutation: RXRa K156A/R161A, NR concentration 90 nM)
Summary of the method: as §1

[5] = tested on: RXRa homodimer (NR concentration 180 nM)
Summary of the method: as §1

[6] = tested on: THRa:RXRa (NR concentration 90 nM, RXRa partner concentration 90 nM)
Summary of the method: as §1

[7] = tested on: THRa homodimer (NR concentration 90 nM)
Summary of the method: as §1

[8] = tested on: VDR homodimer (NR concentration 270 nM)
Summary of the method: as §1

Sequence | PBM binding z-score [1] | PBM binding z-score [2] | PBM binding z-score [3] | PBM binding z-score [4] | PBM binding z-score [5] | PBM binding z-score [6] | PBM binding z-score [7] | PBM binding z-score [8]
AATACAGGGTCTTCGTAGGCCAGAGTACGCACAG | 0.449 | 0.222 | 0.45 | 0.168 | 0.437 | 1.6 | -0.387 | 0.396
CGAACGTGGGCATGAGTTGATAGCAAATGCCGAT | -0.844 | -0.563 | -0.218 | 0.0414 | -0.376 | -0.695 | -1.12 | -0.195
AATCAAAGTTCATCTAGGTAACGTAAGATATGCT | 3.95 | 5.18 | 5.7 | 4.69 | 4.44 | 3.23 | 0.0393 | 4.45
TCTTGTAGATCAGGCAGGTTAAGAAAGCCTGAGT | -0.0605 | -0.161 | -0.489 | 0.355 | 0.102 | 0.149 | -0.429 | 0.00584
GGTATTAGTTGAAAGGGCAACCGAATGATTCTCG | 2.53 | 1.76 | 1.81 | 0.965 | 1.5 | 1.08 | 0.579 | 1.23
CCTGCTAGGTCAATGGGCAGCTAAAGCAGCTCGC | 2.4 | 3.12 | 4.03 | 0.674 | 1.35 | 1.99 | 0.0215 | -0.152
AGAATGAGTTTATACGTAGATCAGGGAAGAAAGT | -0.157 | 0.14 | 0.357 | 3.89 | -0.175 | -0.0164 | -0.368 | 3.35
TCAGACAGGTGAAGGTAACTCAAGTACGCAGTCG | 0.996 | 0.573 | 0.747 | 1.54 | 1.13 | 1.68 | 0.516 | 0.389
CGAGCTAGGTCATTGACAGGACAGTGAATAGTAA | 2.77 | 4.67 | 4.49 | 2.43 | 2.37 | 2.7 | 0.527 | 1.23
CCAGACAGGTGAAAGGCAACTCAGTCTGGTACGC | 0.304 | 0.225 | 0.332 | -0.268 | 0.712 | 0.000923 | -0.701 | 0.202
CGTCAATGTTCAAGGTAACGTAACAGAAAGCAGC | -0.0496 | 0.0962 | 0.453 | 0.148 | 0.198 | 1.56 | 1.19 | 0.0285
ATCTCTAGGTAAGACTCAGTTCAGTCAAGAACGC | 0.982 | 0.387 | 0.453 | 0.696 | 0.195 | 1.18 | 0.902 | 1.48
CTACCAAGGTGAATAAGGTCGTTGATTACTATTC | 2.05 | 1.54 | 1.21 | 1.38 | 1.71 | 3.6 | 2.67 | 2.68
TTAGCAAGGTGAAGGTCGTTGATCCCTCTGTAGA | 1.68 | 1.09 | 1.04 | -0.172 | 1.53 | 2.03 | 0.432 | 0.356
TCTCGTAGGACACGAAGGTCAGAGCTTTCCAGAG | 3.42 | 2.46 | 2.96 | 0.604 | 1.63 | 1.98 | 0.187 | 0.463
ATATGTAGGTTATCTGGTCATTCAGTTTGCGCAT | 1.34 | 1.39 | 1.15 | 1.08 | 1.46 | 0.737 | 0.562 | 1.07
TTTAGTTGGTCACGGAGGTCACACACGACGGGTA | 4.52 | 5.05 | 5.2 | 0.387 | 4.87 | 3.75 | 3.15 | 3.7
CCTACTGGGCCAACGTCATTGATCAGTCAAAGCA | 0.446 | -0.195 | -0.0642 | -0.651 | -0.328 | -0.204 | -0.526 | -0.545
CGTCCAAGGTCATAGGAGGTCAGTGTAGACAGAT | 5.63 | 6.73 | 7.24 | 3.82 | 6.53 | 5.46 | 3.59 | 4.71
TCATATAGGGAAAGGTGAAAGTCGAACGATATGA | 1.48 | 1.49 | 1.17 | 0.835 | 2.02 | 1.01 | -0.407 | -0.12
TCTCGGAGGACACGAAAGTTCAGAGCTCGACATC | 3.16 | 2.2 | 3.44 | 1.32 | 1.14 | 2.22 | 0.943 | 2.55
CCAGACAGTTGAAAGGTAACTCAGTCTGGTACGC | 0.351 | 0.456 | 0.357 | 0.511 | 0.993 | 0.38 | -0.129 | -0.355
ATATGTAGGTTACATCCGGGTCAGTCAGGCTATG | 2.61 | 3.29 | 1.88 | 0.541 | 2.01 | 3.19 | 1.66 | 1.45
GATACAGGGTCAAGGCGAGAGTACGCGTATTGAT | 3.23 | 5.39 | 4.87 | 2.77 | 5.61 | 3.32 | 1.11 | 2.48
ACTAGCAGGCCAAGTTCGGGTCACTCAAACAAAG | 2.96 | 3.14 | 2.14 | 0.623 | 1.81 | 3.55 | 2.61 | 2.1
AGAATCAGGTTACCAAAGATCAGGGAAACGCTTG | 0.374 | 0.744 | 0.974 | 0.0556 | 0.775 | 1.36 | 0.124 | -0.469
ATATGTGGGTTACATCCGGGTCATTCAGGCTATG | 2.79 | 3.53 | 1.94 | 1.08 | 3.17 | 3.75 | 3.01 | 3.65
GGAGCGAGGGCATTCGAGTTGATAGCATGGCGAT | 0.497 | 0.849 | 1.26 | 2.53 | 0.554 | 3.15 | -0.906 | 3.06
TCGAGTAGGTTACCAATGGGGCATTCAACTTTCT | 1.11 | 1.49 | 0.547 | 0.496 | 1.01 | 0.551 | -0.246 | -0.194
